Sampled rows, rich in hits. Any-hit rate of the full collection: about 1.4%.
LEDGF integ inh: blockers of LEDGF/p75-dependent integrase strand transfer – biochemical, TR-FRET, high throughput, primary screen. HIV-1 integrase (with human LEDGF/p75). TR-FRET IN-LEDGF/p75 DNA integration, Eu/Cy5. 0.64% of 370,000 active. inhibition, % at 3.7 µM;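 active = inhibition above the screen-wide mean plus 3 SD, cut at about 13% in these data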;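 note: signal is the Cy5 over europium emission ratio at 671 and 618 nm; 0% = plate median of compound wells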
UHRF1 MBD2 ctr: UHRF1 methylated DNA binding inhibitors, primary screen, counter-screen for MBD2 inhibitor project, biochemical, TR-FRET, human UHRF1, single concentration | 0.75% of 370,000 active | E3 ubiquitin-protein ligase UHRF1 (Homo sapiens), Q96T88 | inhibition, % at 4.4 µM | UHRF1 binding to methylated oligo; in the data active = inhibition above about 21%;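 note: UHRF1 SRA domain binding a hemimethylated CpG hairpin DNA probe; 0% = median of test compound wells and 100% = reference inhibitor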
MBD2 DNA inh: inhibitors of MBD2 binding to methylated DNA, primary screen, biochemical, TR-FRET, DNA-binding domain, human; MBD2 binding to methylated oligonucleotide; inhibition, % at 4.4 µM; Methyl-CpG-binding domain protein 2 (Homo sapiens), Q9UBB5; 0.31% of 370,000 active; in the data active = inhibition above about 13%
Casp6 inh: human caspase-6 inhibitors, primary screen, biochemical, VEID-R110 fluorescence, single point, set 2; P55212; purified caspase-6, Z-VEID-R110 cleavage fluorescence; inhibition, % at 12.5 µM; 0.53% of 350,000 active; AID 686996, 2013;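 active = mean inhibition across replicates at least about 35%, with every replicate also reaching that limit, limit read from the data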;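 note: 0% = median of neutral control wells and 100% = no fluorescence left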
Target sequence (P55212 24-179 limits assumed): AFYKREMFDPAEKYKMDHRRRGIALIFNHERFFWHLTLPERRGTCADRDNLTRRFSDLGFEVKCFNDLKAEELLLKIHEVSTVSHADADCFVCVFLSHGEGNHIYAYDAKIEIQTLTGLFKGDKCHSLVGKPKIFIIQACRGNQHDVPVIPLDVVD
Target sequence (P55212 194-293 limits assumed): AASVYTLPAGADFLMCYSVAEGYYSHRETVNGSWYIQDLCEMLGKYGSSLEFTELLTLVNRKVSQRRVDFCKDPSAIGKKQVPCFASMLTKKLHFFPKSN
UHRF1 DNA bind: UHRF1 methylated DNA binding inhibitors, counter-screen for MBD2 inhibitor project, biochemical, TR-FRET, human UHRF1. shares compounds with MBD2 DNA inh. UHRF1 binding to methylated oligonucleotide. inhibition, % at 4.4 µM. 25% of 1,000 active; in the data active = inhibition above about 21%;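 note: UHRF1 SRA domain binding a labeled hemimethylated CpG hairpin DNA; 0% = vehicle only and 100% = reference inhibitor with vehicle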
MBD2 DBD conf: inhibitors of MBD2 binding to methylated DNA, confirmation, biochemical, TR-FRET, DNA-binding domain, human. shares compounds with MBD2 DNA inh. TR-FRET MBD2-DBD binding to methylated oligonucleotide. inhibition, % at 4.4 µM. 26% of 1,000 active. AID 720531, 2013
IN multimer act: HIV-1 IN multimer formation enhancers, counter-screen for LEDGF/p75 integration inhibitor project, biochemical, TR-FRET; shares compounds with LEDGF integ inh; TR-FRET HIV-1 integrase multimerization; activation, % at 7.7 µM; 17% of 2,000 active; AID 1053131, 2014; in the data active = activation above about 8.9%
TRFRET interf: TR-FRET optical interference artefacts, confirmation, artefact control for LEDGF/p75-dependent integration inhibitor project, biochemical, HIV-1 IN multimerization; 2,000 tested, under 10 active; inhibition, % at 7.7 µM; AID 1053135, 2014; TR-FRET optical interference counterscreen; shares compounds with LEDGF integ inh;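 active = inhibition above the mean over all tested compounds plus 3 SD, which no compound reached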;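 note: 0% = integrase with antibodies and DMSO and 100% = antibodies without integrase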
LEDGF integ conf: inhibitors of HIV-1 IN-LEDGF/p75 DNA integration, confirmation, biochemical, TR-FRET | inhibition, % at 3.7 µM | TR-FRET LEDGF/p75-dependent HIV-1 integration | shares compounds with LEDGF integ inh | AID 1053136, 2014 | 36% of 2,000 active
* hit, by the source's call; . = no result shown. Cut-off read from the data, not from the text of the source, unless noted: active = inhibition above about 14%; inactive = the rest.

SMILES	LEDGF integ inh	UHRF1 MBD2 ctr	MBD2 DNA inh	Casp6 inh	IN multimer act	TRFRET interf	LEDGF integ conf	others
CC(C)N1C(=O)/C(=C/C=C/c2ccco2)C(=O)N(Cc2ccco2)C1=O	69*	50*	19*	.	-1	3	51*	UHRF1 DNA bind=19;MBD2 DBD conf=11
COc1cccc(N2C(=O)/C(=C/c3ccc(C)o3)C(=O)NC2=S)c1	4	1	1	40*	.	.	.
COC(=O)C1=C(c2c(C)noc2C)C[C@@H]2CC[C@H]1N2C(=O)N1CCC(C)CC1	-1	0	3	0	.	.	.
Cc1cc(C)cc(N2C(=O)NC(=O)/C(=C\c3cccn3-c3ccc(Cl)cc3)C2=O)c1	-3	-3	-1	.	.	.	.
COc1c2c(cc3c1OCO3)CCN(C)C2	-1	1	4	2	.	.	.
CCCCn1c(N)c(C(=O)OCCOC)c2nc3ccccc3nc21	4	0	-6	0	.	.	.
Cc1ccc(-c2cc(-c3ccccc3)cc(-c3ccccc3)[n+]2-c2ccccc2C(=O)O)cc1	3	21*	19*	0	.	.	.	UHRF1 DNA bind=12;MBD2 DBD conf=28*
CC(C)c1ccc(N2C(=O)NC(=O)/C(=C\C=C\c3ccco3)C2=O)cc1	23*	24*	3	30	2	-6	31*
Cc1cc(/C=C2\C(=O)NC(=O)N(Cc3ccccc3)C2=O)c(C)n1C1CC1	1	-6	0	2	.	.	.
COC(=O)C(O)(c1c[nH]c2ccccc12)C(F)(F)F (centres undefined)	-2	-2	0	.	.	.	.
COC(=O)C1=C(c2ccc(F)cc2OCc2ccccc2)C[C@@H]2CC[C@H]1N2C(=O)NCCc1ccc(F)cc1	4	2	1	-7	.	.	.
O=C1NC(=O)N(Cc2ccccc2)C(=O)/C1=C/C=C/c1ccco1	29*	8	-2	39*	0	1	30*
COc1ccc(C#Cc2ccc([C@H]3[C@@H](CO)N4CCCCN(C(=O)Cc5ccncc5)C[C@H]34)cc2)cc1	.	.	.	0	.	.	.
Cc1ccc2ccccc2c1NC(=O)CNC1CCCCC1	0	0	18*	.	.	.	.	UHRF1 DNA bind=4;MBD2 DBD conf=5
COC(=O)[C@@H]1[C@@H](CO)[C@@H]2Cn3c(ccc(-c4ccccc4)c3=O)[C@H]1N2CC1CCCCC1	.	.	.	2	.	.	.
COc1ccc(N2C(=O)/C(=C/c3ccc(N(C)C)o3)C(=O)NC2=S)cc1	0	-23	-17	11	.	.	.
CN(C)c1ccc(/C=C2/C(=O)NC(=O)N(Cc3ccco3)C2=O)cc1	66*	68*	15*	81*	2	-12	14*	UHRF1 DNA bind=25*;MBD2 DBD conf=11
Cc1cc(/C=C2/C(=O)NC(=O)N(Cc3ccco3)C2=O)c(C)n1-c1ccccc1	53*	45*	7	.	1	-4	11
O=C1NC(=S)NC(=O)C1=Cc1cccn1-c1ccc(O)cc1	33*	32*	14*	88*	10*	-50	73*	UHRF1 DNA bind=41*;MBD2 DBD conf=24*
O=C(COc1ccc(Cl)cc1)NCCc1cnc[nH]1	5	-2	52*	1	.	.	.	UHRF1 DNA bind=8;MBD2 DBD conf=1
COC(=O)C1=C(c2ccc(F)cc2OCc2ccccc2)C[C@@H]2CC[C@H]1N2C(=O)NCCN1CCOCC1	19*	-3	2	0	.	.	.
Cc1ccc(S(=O)(=O)Nc2cc(C(=O)N3CCC4(CC3)OCCO4)ccc2N2CCCCC2)cc1	16*	-1	-2	.	-1	2	-1
COC(=O)[C@@H]1[C@@H](CO)[C@@H]2Cn3c(ccc(C4=CCCC4)c3=O)[C@H]1N2S(=O)(=O)c1cn(C)cn1	.	.	.	-2	.	.	.
CC[n+]1c(-c2ccccc2)c2cc(N)ccc2c2ccc(N)cc21	42*	72*	70*	99*	7	-33	70*	UHRF1 DNA bind=77*;MBD2 DBD conf=80*
CCOC(=O)[C@@H]1[C@@H]2NC(=S)N[C@@]1(C)Oc1ccccc12	.	.	.	-2	.	.	.
SMILES	LEDGF integ inh	UHRF1 MBD2 ctr	MBD2 DNA inh	Casp6 inh	IN multimer act	TRFRET interf	LEDGF integ conf	others
Cc1ccc(/C=C2\C(=O)NC(=S)N(c3ccc(F)cc3)C2=O)o1	5	-2	-2	41*	.	.	.
O=C(Cc1ccccn1)N1CCCCN2[C@H](CO)[C@H](c3ccc(C#Cc4ccccc4)cc3)[C@@H]2C1	.	.	.	-1	.	.	.
CCC(=O)N1[C@@H]2c3ccc(C4=CCCC4)c(=O)n3C[C@H]1[C@H](CO)[C@H]2C(=O)OC	.	.	.	3	.	.	.
O=C(COc1ccccc1)NCCc1cnc[nH]1	-1	0	1	-7	.	.	.
COc1cc2c(cc1OC)-c1c3c(cc4c1[C@@H](C2)N(C)CC4)OCO3	16*	50*	46*	48*	5	-17	8	UHRF1 DNA bind=30*;MBD2 DBD conf=20*
CCCCNC(C)Cc1ccccc1 (centres undefined)	-2	0	4	-1	.	.	.
Clc1ccc(OCC#CCN2CCOCC2)cc1	24*	-2	1	-2	0	0	3
O=C(Cc1ccccn1)N1CCCCN2[C@H](CO)[C@H](c3ccc(Br)cc3)[C@H]2C1	.	.	.	2	.	.	.
N#Cc1cccc(-c2ccc([C@@H]3[C@H](CO)N4CCCCN(C(=O)Cc5cccnc5)C[C@@H]34)cc2)c1	.	.	.	0	.	.	.
O=C(O)C1CN2CCC1CC2 (centres undefined)	1	-1	14*	0	.	.	.	UHRF1 DNA bind=7;MBD2 DBD conf=3
COc1cc(C(c2c(C)[nH]n(-c3ccccc3)c2=O)c2c(C)[nH]n(-c3ccccc3)c2=O)cc(OC)c1OC	43*	18	14*	21	3	-12	5	UHRF1 DNA bind=3;MBD2 DBD conf=2
